# Results: PubChem BioAssay (NCATS)
# Records with an inconclusive call do not appear. A number with no mark means an inactive call. Activity calls are given as the source filed them. Calls come from the whole dose curve; as a rule, active = well fitted inhibition curve with a large enough effect in the repeat runs; inconclusive = weak or mixed curves; inactive = no such curve, though single readings can be large or run the other way.
# Molecular target: Cytochrome P450 2C9 (Homo sapiens) (UniProt P11712)
# Test: Cytochrome P450 family 2 subfamily C member 9 (CYP2C9) small molecule antagonists: luciferase biochemical (cell-free) qHTS assay (AID 1645842); note: nearly all actives have a fitted effect of over 55% in size
# Summary of the method: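 Luminescence, after 20 min with luciferin detection reagent, reflected CYP2C9 turnover during a 1 h NADPH-driven reaction at 37C. Enzyme-substrate mix contained 0.4% bovine serum albumin and was preincubated with compound 10 min at room temperature.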
# Potency is the fitted concentration of half-maximal effect.
# Chain of Cytochrome P450 2C9 (Homo sapiens) (P11712 whole entry, looked up): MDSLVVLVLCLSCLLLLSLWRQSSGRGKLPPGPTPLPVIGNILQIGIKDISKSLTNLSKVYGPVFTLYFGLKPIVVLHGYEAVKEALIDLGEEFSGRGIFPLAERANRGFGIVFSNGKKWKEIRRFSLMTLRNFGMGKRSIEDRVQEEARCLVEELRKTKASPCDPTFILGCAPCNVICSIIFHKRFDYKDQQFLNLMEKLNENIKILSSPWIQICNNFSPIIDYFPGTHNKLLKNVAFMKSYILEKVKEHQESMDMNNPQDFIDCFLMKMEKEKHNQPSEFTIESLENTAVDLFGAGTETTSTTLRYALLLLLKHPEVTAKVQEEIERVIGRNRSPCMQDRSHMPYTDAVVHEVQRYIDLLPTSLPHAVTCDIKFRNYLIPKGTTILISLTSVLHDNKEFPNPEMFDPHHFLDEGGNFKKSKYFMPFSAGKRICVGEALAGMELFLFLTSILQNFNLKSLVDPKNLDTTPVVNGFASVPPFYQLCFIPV
compound,measurement,value
COc1ccc(CC2c3cc(OC)c(OC)cc3CCN2CCC(=O)OCCCCCOC(=O)CCN2CCc3cc(OC)c(OC)cc3C2Cc2ccc(OC)c(OC)c2)cc1OC (stereo unspecified),Potency,21.3 µM (active)
